# From PubChem BioAssay (NCI)
# Values joined by “and” are separate entries in the source; they are usually repeats but may differ in a detail not shown here. Identical values can stand only once. About 83,000 compounds went through this panel and 20% of them were active in at least one assay; those are over-represented in the sample as a whole.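 Single-concentration screen, 48 h exposure, 96-well plates. Endpoint: percent growth. Below 10 = active.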 Active and inactive are the calls of the source.
# Experiments:
# Experiment in all cases: NCI-60 one-dose screen, 48 h (100 = growth as untreated, 0 = no growth, -100 = all killed)
# Settings in all cases: 10 µM unless noted
# [1] = system: DU-145 prostate
# [2] = system: MDA-MB-231 breast
# [3] = system: RXF 393 renal
# [4] = system: SF-268 CNS
# [5] = system: SF-295 CNS
# [6] = system: SF-539 CNS
# [7] = system: UACC-257 melanoma
# [8] = system: M14 melanoma
# [9] = system: HCT-15 colon
# [10] = system: HT29 colon
# [11] = system: SNB-75 CNS
# [12] = system: SNB-19 CNS
# [13] = system: U251 CNS
# [14] = system: SK-MEL-5 melanoma
# [15] = system: UACC-62 melanoma
# [16] = system: SK-MEL-28 melanoma
# [17] = system: MALME-3M melanoma
# [18] = system: PC-3 prostate
# [19] = system: LOX IMVI melanoma
# [20] = system: K-562 leukemia
smiles,measurement,setting,value
CCOc1ccc(/C=N\N2CCCCCC2)cc1OCC,growth,[1],108% (inactive)
same,growth,[2],77.7% (inactive)
same,growth,[3],103% (inactive)
same,growth,[4],102% (inactive)
same,growth,[5],104% (inactive)
same,growth,[6],97.2% (inactive)
same,growth,[7],96.2% (inactive)
same,growth,[8],105% (inactive)
same,growth,[9],62.1% (inactive)
same,growth,[10],100% (inactive)
same,growth,[11],85.2% (inactive)
same,growth,[12],96.2% (inactive)
same,growth,[13],86% (inactive)
same,growth,[14],83.1% (inactive)
same,growth,[15],75.1% (inactive)
same,growth,[16],95.5% (inactive)
Clc1ccc(C2=Nc3cccc4cccc(c34)N2)cc1Cl,growth,[1],110% (inactive)
same,growth,[17],102% (inactive)
same,growth,[2],97.4% (inactive)
same,growth,[3],-5.75% (active)
same,growth,[5],112% (inactive)
same,growth,[6],108% (inactive)
same,growth,[7],93.6% (inactive)
same,growth,[8],103% (inactive)
same,growth,[9],70.2% (inactive)
same,growth,[10],101% (inactive)
same,growth,[11],77.5% (inactive)
same,growth,[12],70.3% (inactive)
same,growth,[13],104% (inactive)
same,growth,[18],65.8% (inactive)
same,growth,[14],91.6% (inactive)
same,growth,[15],109% (inactive)
same,growth,[19],84% (inactive)
same,growth,[16],104% (inactive)
CC1SC(c2ccc(Cl)cc2)N(CCc2cccs2)C1=O (configuration not stated),growth,[20],7.81% (active)
same,growth,[17],-32.8% (active)
same,growth,[2],-4.43% (active)
same,growth,[3],-35.7% (active)
same,growth,[4],14.3% (inactive)
same,growth,[5],-2.2% (active)
same,growth,[6],-49.7% (active)
same,growth,[7],-28.7% (active)
same,growth,[8],-12.8% (active)
same,growth,[9],1.46% (active)
same,growth,[11],-9.5% (active)
same,growth,[12],12.4% (inactive)
same,growth,[13],-8.49% (active)
same,growth,[18],-1.67% (active)
same,growth,[14],-99.2% (active)
same,growth,[15],-46.3% (active)
same,growth,[19],-85.2% (active)
same,growth,[16],8.16% (active)
CC(C)C1OC23CCCCC2C(C#N)(C#N)C1(C#N)C(=N)O3 (configuration not stated),growth,[15],-2.68% [100 µM] (active)
CCCCCCCCCc1cc(=O)c2c(O)cc(O)cc2o1,growth,[15],-88.9% [100 µM] (active) and -100% [100 µM] (active)
Cc1ccc(C(=O)O[C@H](C(=O)O)[C@H](OC(=O)c2ccc(C)cc2)C(=O)O)cc1,growth,[2],113% (inactive)
same,growth,[12],102% (inactive)
C1CCC([PH+](C2CCCCC2)C2CCCCC2[PH+](C2CCCCC2)C2CCCCC2)CC1.[Au].[CH-]1CCCCC1CC1CCCC[N-]1 (configuration not stated),growth,[11],19.8% (inactive)
CSc1nnc(-c2sc3nnc(-c4ccccc4)c(-c4ccccc4)c3c2O)o1,growth,[1],84.7% (inactive)
same,growth,[2],90.4% (inactive)
same,growth,[3],82.6% (inactive)
same,growth,[4],80.6% (inactive)
same,growth,[5],40.8% (inactive)
same,growth,[6],84.6% (inactive)
same,growth,[7],91.6% (inactive)
same,growth,[8],73% (inactive)
same,growth,[9],54.6% (inactive)
same,growth,[10],107% (inactive)
same,growth,[11],78.4% (inactive)
same,growth,[12],66.4% (inactive)
same,growth,[13],62.9% (inactive)
same,growth,[14],83.5% (inactive)
same,growth,[15],58.9% (inactive)
same,growth,[16],85.5% (inactive)
c1ccc2c(c1)oc1cc3c(cc12)nnc1cccn13,growth,[17],93.8% (inactive)
same,growth,[2],101% (inactive)
same,growth,[3],127% (inactive)
same,growth,[4],105% (inactive)
same,growth,[5],101% (inactive)
same,growth,[6],95.1% (inactive)
same,growth,[7],95.7% (inactive)
same,growth,[8],98.7% (inactive)
same,growth,[9],104% (inactive)
same,growth,[10],103% (inactive)
same,growth,[11],91.7% (inactive)
same,growth,[12],108% (inactive)
same,growth,[13],97.2% (inactive)
same,growth,[18],100% (inactive)
same,growth,[14],98.2% (inactive)
same,growth,[15],106% (inactive)
same,growth,[19],112% (inactive)
same,growth,[16],116% (inactive)
CN(C)CCNc1ccc(NCC[N+](C)(C)Cc2ccc([N+](=O)[O-])cc2)c2c1C(=O)c1ccccc1C2=O,growth,[15],37.1% [25 µM] (inactive) and 1.14% [25 µM] (active)
CC(=O)Nc1c(C)cc2c(nc3n2CCC3OC(C)=O)c1[N+](=O)[O-] (configuration not stated),growth,[15],134% [100 µM] (inactive) and 108% [100 µM] (inactive)
Cc1sccc1C(=S)Nc1ccc(Cl)c(/C=N/OC(C)(C)C)c1,growth,[15],-86.5% [100 µM] (active) and -92.3% [100 µM] (active)
Cc1cc(O)cc2c1[C@H]1CC[C@]3(C)[C@@H](O)CC[C@H]3[C@@H]1C=C2,growth,[1],113% (inactive)
same,growth,[2],80.9% (inactive)
same,growth,[4],92.2% (inactive)
same,growth,[6],98.4% (inactive)
same,growth,[7],85.2% (inactive)
same,growth,[8],77.5% (inactive)
same,growth,[9],78.7% (inactive)
same,growth,[10],93.5% (inactive)
same,growth,[11],76.2% (inactive)
same,growth,[12],94.7% (inactive)
same,growth,[13],92.5% (inactive)
same,growth,[18],86.3% (inactive)
same,growth,[14],83.8% (inactive)
same,growth,[15],73.5% (inactive)
same,growth,[19],81.3% (inactive)
same,growth,[16],99.8% (inactive)
O=c1[nH]c(=O)n(C2CC(O)C(CO)O2)cc1Br (configuration not stated),growth,[15],72.2% [100 µM] (inactive) and 19.1% [100 µM] (inactive)
CCOc1cc2c(cc1O)C(=O)C[C@@H]1[C@@H]2CC[C@]2(C)[C@@H](O)CC[C@@H]12,growth,[15],13.5% [100 µM] (inactive) and 0.709% [100 µM] (active)
